Screening data from PubChem.
Rows were chosen to be rich in hits. Some 1.5% of all compounds tested hit in one or more screens of this group.
USP2a inhib = qHTS Assay for Inhibitors of Ubiquitin-specific Protease USP2a | Ubiquitin carboxyl-terminal hydrolase 2 (Homo sapiens), O75604 | USP2a enzymatic assay, qHTS inhibition | Potency, µM (series often up to 38.3 µM), for the others: at the top dose activity change, negative = inhibition, actives largely listed as inhibitors | 0.1% of 60,000 active | AID 927, 2007; note: potency is the fitted concentration of half-maximal effect; nearly all actives have a fitted effect of over 60% in size
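USP2 core (20nM final) preincubated 30 min RT with compound, then Ub-PLA2 20nM and NBD C6-HPC 20uM final added; buffer 20mM Tris-HCl pH 8.0, 2mM CaCl2. Fluorescence Ex 460/Em 535 read at 0 and 2.5 h; normalized to NEM.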
BRCT PPI green = qHTS Assay for Inhibitors of BRCT-Phosphoprotein Interaction (Green Fluorophore). 0.05% of 75,000 active. Potency, µM (highest dose often 76.9 µM), for the others: top-dose activity change, negative = inhibition, usual class: inhibitors. Breast cancer type 1 susceptibility protein (Homo sapiens), P38398. BRCA1 BRCT-phosphopeptide binding, green fluorescence polarization;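 note: potency is the fitted concentration of half-maximal effect; plate controls were peptide without protein for full effect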
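Compounds were incubated for 12 min at room temperature with a complex of 100 nM fluorescein-tagged pBACH1 decapeptide and 250 nM His-tagged BRCT protein. Buffer was phosphate pH 7.3 with EDTA, DTT and Tween 20. Disruption of binding lowers the polarization signal.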
BRCT inh red = qHTS Assay for Inhibitors of BRCT-Phosphoprotein Interaction (Red Fluorophore). AID 892, 2007. BRCT-phosphopeptide binding, red fluorescence polarization. Breast cancer type 1 susceptibility protein (Homo sapiens), P38398. 0.03% of 75,000 active. Potency, µM (highest dose often 76.9 µM), for inactives: at the top dose activity change, negative = inhibition, most hits filed as inhibitors; note: % is set by controls: 0 for no effect and ±100 for the full control effect
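Fluorescence polarization: 100 nM His-tagged BRCA1 BRCT with 100 nM TAMRA-labelled phospho-BACH1 decapeptide, phosphate buffer pH 7.3 with 150 mM NaCl, DTT, 0.01% Tween 20; 12 min RT. Binding inhibition seen as FP decrease.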
Caspase-7 inhib = qHTS Assay for Allosteric/Competitive Inhibitors of Caspase-7; P55210; recombinant caspase-7, Ac-DEVD-AFC fluorescence rate; Potency, µM (titrated, usually from 57.5 µM), for inactives: at the top dose activity change, negative = inhibition, usual class: inhibitors; 0.02% of 75,000 active; AID 889, 2007; active = well fitted inhibition curve with a large enough effect in the main read-out, with a control signal flat, not every such curve was filed as active; inconclusive = small, poorly fitted or top-dose-only effect, or a change in a side signal; note: potency is the fitted concentration of half-maximal effect; % of control where 0% means no effect
Target sequence (P55210 24-198 limits assumed): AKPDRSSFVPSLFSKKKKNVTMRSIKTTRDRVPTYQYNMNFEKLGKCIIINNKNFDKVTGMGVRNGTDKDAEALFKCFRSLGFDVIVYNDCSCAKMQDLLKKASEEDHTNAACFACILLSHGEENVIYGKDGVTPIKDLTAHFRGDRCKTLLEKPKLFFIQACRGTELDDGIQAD
Target sequence (P55210 207-303 limits assumed): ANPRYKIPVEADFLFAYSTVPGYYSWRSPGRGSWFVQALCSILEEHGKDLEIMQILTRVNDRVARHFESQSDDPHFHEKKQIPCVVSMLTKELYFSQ
15-hLO inh = qHTS Assay for Inhibitors of 15-hLO (15-human lipoxygenase) | AID 887, 2007 | Polyunsaturated fatty acid lipoxygenase ALOX15 (Homo sapiens), P16050 | purified 15hLO-1, xylenol orange hydroperoxide absorbance | Potency, µM (series often up to 57.1 µM), for inactives: at the top dose activity change, negative = inhibition, usual class: inhibitors | 1.4% of 74,000 active; note: potency is the fitted concentration of half-maximal effect; % is set by controls: 0 for no effect and ±100 for the full control effect; nearly all actives have a fitted effect of over 55% in size
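Quantitative HTS in 25 mM Hepes pH 7.5 containing 0.01% Triton X-100: human 15hLO-1 at 40 nM, arachidonic acid at 50 uM, 6 min turnover. Product quantified via ferrous oxidation/xylenol orange, 573:405 nm absorbance ratio.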
Casp1 inh = qHTS Assay for Allosteric/Competitive Inhibitors of Caspase-1; P29466; Caspase-1 enzyme, Ac-WEHD-AFC fluorogenic rate; Potency, µM (doses to about 57.5 µM), for inactives: top-dose activity change, negative = inhibition, actives largely listed as inhibitors; 0.03% of 75,000 active;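 note: potency is the fitted concentration of half-maximal effect; plate controls were vehicle for no effect and no substrate for full effect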
Target sequence (P29466 120-297 limits assumed): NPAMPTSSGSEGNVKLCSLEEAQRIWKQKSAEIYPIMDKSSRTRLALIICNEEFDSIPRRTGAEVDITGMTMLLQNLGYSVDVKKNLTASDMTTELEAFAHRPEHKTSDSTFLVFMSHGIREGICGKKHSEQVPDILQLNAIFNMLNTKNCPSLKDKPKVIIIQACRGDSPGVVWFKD
Target sequence (P29466 317-404 limits assumed): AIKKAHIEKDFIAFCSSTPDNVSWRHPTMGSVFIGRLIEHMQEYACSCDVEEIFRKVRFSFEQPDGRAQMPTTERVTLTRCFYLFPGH
* marks the source's active call; other numbers are inactive results; ? = inconclusive; nt = not tested or not shown; ! = not confirmed by another sample; [ ] = dose if it differs, or a comment. Unless noted, calls come from the whole dose curve; as a rule, active = well fitted curve in the direction sought with a large enough effect; inconclusive = small, poorly fitted or top-dose-only effect, or another doubt; inactive = no such curve, though single readings can be large; an effect the other way counts as inactive or inconclusive.

SMILES	USP2a inhib	BRCT PPI green	BRCT inh red	Caspase-7 inhib	15-hLO inh	Casp1 inh
COc1cc(OC)c(C2CC(=O)N3CN(c4ccc(C)cc4)CSC3=C2C#N)cc1OC (configuration not stated)	18%	-1%	0%	-12%	?	-14%
O=C(O)C(S)[C@@H](S)C(=O)O (some centres not stated)	-19%	-1%[3.08 µM]	-7%	-9%	7.9µM*	0%
N#Cc1c(-c2ccccc2)cc(-c2ccco2)c(C#N)c1N	?	9%	-5%	?	7.9µM*	nt
CSCCC=O	nt	-3%	2%	-1%	1%	0%
O=C1C2C3CCCC3=C3CCCC3C2C(=O)N1c1ccccc1 (configuration not stated)	5%	1%	0%	0%	20µM*	-1%
N[C@@H](Cc1cc(-c2ccc(Cl)cc2Cl)cc(CP(=O)(O)O)c1O)C(=O)O	nt	-12%	-6%	0%	13µM*	2%
COc1cccc(CCc2ccccc2OCC[C@@H]2C[C@@H](O)CN2C)c1	nt	-2%	0%	2%	20µM*	4%
Cc1ccc(C2NC(=O)c3c(sc4c3CCN(C)C4)N2)s1 (configuration not stated)	23%	23%	-2%	?	?	nt
COC(=O)C1C(=O)C2=C(CC1C)NC(C)=C(C(=O)OC1CCCCC1)C2c1ccc(N(C)C)cc1 (configuration not stated)	41%	5%	0%	-27%	16µM*	?
COc1ccc(C2C(C#N)=C(N)Oc3cc(O)ccc32)cc1OC (configuration not stated)	-3%	3%	0%	?	10µM*	nt
CCOC(=O)c1c(NC(=O)CN2CCOCC2)sc2c1CCCC2	13%	2%	-1%	-6%	25µM*	-2%
COc1ccccc1-c1cncnc1NCCNC(C)=O	-20%	-1%	0%	-5%	10µM*	-2%
N#CC(=C(/N)Sc1ccccc1N)/C(C#N)=C(/N)Sc1ccccc1N	6%	1%	0%	0%	13µM*!	-4%
C[C@@H](CN1c2ccccc2Sc2ccccc21)N(C)C	3%[17.1 µM]	-2%[34.4 µM]	0%[34.4 µM]	3%[25.7 µM]	16µM*!	2%[25.7 µM]
Cc1ccc(S(=O)(=O)c2cc3c(=O)n4ccccc4nc3n(Cc3ccco3)c2=N)cc1C	22%	-10%	-10%	?	32µM*	nt
Nc1cnn([C@@H]2O[C@H](CO)[C@@H](O)[C@H]2O)c(=O)n1	nt	-6%	-1%	-1%	-2%	-1%
CCOc1ccc(-c2cc(C(=O)N/N=C/c3ccc(O)c(OC)c3)[nH]n2)cc1	nt	-3%	1%	0%	-28%	0%
COC(=O)c1c(C)nn(-c2ccccc2)c1N	nt	-1%	0%	-2%	5%	0%
CCCCC(=O)N(CCOC)c1nnc(-c2ccc(OC)cc2)s1	2µM*	-1%	-1%	-1%	-28%	1%
COc1cccc(-c2cncnc2NCc2cccc(C)c2)c1	-1%	1%	-2%	-6%	-8%	-7%
NC1=CC(=O)c2cccc3cccc1c23	37%	-9%	-2%	-13%	5µM*	-14%
FC(F)(F)c1cnc2c(c1)Nc1ccccc1S2	-7%	0%	0%	-9%	-3%	-12%
C[C@@H](c1ccccc1)N1C(=O)[C@H]2[C@@H]3[C@H](O)C=CC(=O)[C@H]3CC[C@H]2C1=O	nt	-1%[15.4 µM]	0%[15.4 µM]	1%[11.5 µM]	-2%[11.4 µM]	0%[11.5 µM]
O=C(Nc1cccc(-c2nc3cccnc3s2)c1)c1ccco1	38%	2%	-4%	1%	-3%	0%
COC(=O)c1cc(NCc2cccs2)ccc1N1CCOCC1	1%	-4%	0%	-3%	20µM*	-2%
SMILES	USP2a inhib	BRCT PPI green	BRCT inh red	Caspase-7 inhib	15-hLO inh	Casp1 inh
COc1ccc(OCCSc2nnc(-c3ccccc3)n2N)cc1	-6%	-3%	1%	0%	13µM*	0%
COc1[nH]c(/N=C/c2ccccc2)c(C#N)c1C#N	25%	25µM*	32µM*	-21%	12%	?
CC(=O)CCc1oc2ccc(NC(C)=O)cc2c1-c1ccc(C)o1	4%	-2%	-2%	-9%	16µM*	-10%
COc1ccc(OC2C=CC(C#Cc3ccccc3)OC2CO)cc1 (configuration not stated)	nt	-1%[15.4 µM]	1%[15.4 µM]	-1%[11.5 µM]	-10%[11.4 µM]	2%[11.5 µM]
Cc1cc([N+](=O)[O-])c(C)c(Br)c1C	nt	-2%[15.4 µM]	-1%[15.4 µM]	2%[11.5 µM]	-2%[11.4 µM]	-3%[11.5 µM]
CC(=O)Nc1ccccc1-c1ccc(C)o1	2%	-4%	0%	-6%	3%	-4%
O=c1cc(-c2ccccc2O)oc2c(O)c(O)ccc12	nt	-2%	-1%	-7%	?	-2%
O=c1cc(-c2ccccc2)oc2c(O)c(O)ccc12	-6%	-1%[3.08 µM]	1%	-5%	5µM*	-1%
O=C1CCN2C=Nc3cccc4ccc1c2c34	79%	16µM*	0%	?	-8%	nt
CC(C)(C)C(=O)C1C(=O)c2ccccc2C1=O	nt	-2%	1%	-1%	-3%	0%
CCOC(=O)C1=C(C)N=c2s/c(=C/c3ccco3)c(=O)n2C1c1cccc(OC)c1 (configuration not stated)	44%	15%	2%	-16%	16µM*	-5%
Oc1cccc(O)c1O	nt	9%	-2%	-7%	13µM*	-4%
N#Cc1sc2nc(-c3ccccc3)cc(-c3ccco3)c2c1N	24%	-3%	-10%	25µM*	4µM*	nt
C[C@@](N)(Cc1ccc(O)c(O)c1)C(=O)O	-10%	-3%[3.08 µM]	-3%	-11%	?	0%
O=S(=O)(NCCN1CCCC1)c1cccc2cccnc12	nt	2%	-3%	0%	10µM*	-1%
